CHT allo act – allosterically activates the human high affinity choline transporter; Q9GZV3; B-score at 10 µM; CHT-expressing cells, membrane potential dye, choline EC20; active compounds read high; LV-AA mutant CHT in HEK293 cells; 310,000 tested, 0.49% active;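 active means initial fluorescence not abnormally high and integrated response B-score, plate-corrected, over 3 SD above library mean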
PHOSPHO1 inh – blocks human PHOSPHO1 phosphatase activity; inhibition, % at 13.3 µM; recombinant PHOSPHO1, absorbance phosphatase assay; AID 1565; 290,000 tested, 1.1% active; Q8TCT1; in the data active means inhibition above about 60%
HDAC3 inhib – blocks human histone deacetylase 3; O15379; recombinant HDAC3, fluorogenic peptide/trypsin coupled, fluorescence; inhibition, % at 8.3 µM; 320,000 tested, 0.15% active; in the data active means inhibition above about 26%, passing the limit was not always enough
Target sequence (O15379 whole entry, looked up): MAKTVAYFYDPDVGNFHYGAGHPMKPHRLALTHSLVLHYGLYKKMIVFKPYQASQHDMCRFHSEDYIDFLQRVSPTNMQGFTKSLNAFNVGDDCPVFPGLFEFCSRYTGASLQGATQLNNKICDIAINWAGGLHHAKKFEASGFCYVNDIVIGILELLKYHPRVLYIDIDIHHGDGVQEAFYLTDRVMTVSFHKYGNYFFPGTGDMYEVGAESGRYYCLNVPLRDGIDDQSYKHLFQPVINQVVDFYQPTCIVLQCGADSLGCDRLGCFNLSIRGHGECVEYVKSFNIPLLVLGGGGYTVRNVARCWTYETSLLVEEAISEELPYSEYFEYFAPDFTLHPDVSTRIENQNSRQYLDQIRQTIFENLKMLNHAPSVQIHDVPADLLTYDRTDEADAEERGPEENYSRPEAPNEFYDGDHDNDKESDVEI
TMEM16A inh – inhibitors of mouse TMEM16A calcium-activated chloride channel. Q8BHY3. HEK293 TMEM16A/YFP iodide influx fluorescence, ionomycin. normalized B-score (activity score, 25-100; higher = stronger inhibition) at 10 µM. 310,000 tested, 1.2% active. AID 588511;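 active means ratio plate-corrected score three or more library SD toward inhibition, starting fluorescence score within five deviations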;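 further: score derived from kinetic fluorescence span divided by baseline fluorescence per well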
ANO1 activ – mouse TMEM16A channel activation, primary screen. HEK293 TMEM16A/YFP-H148Q/I152L, iodide quench fluorescence; active compounds read low. B-score at 10 µM. Q8BHY3. 340,000 tested, 0.3% active;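 active means fluorescence-ratio B-score plate-corrected deviation score at least 3 library SD below zero, with starting fluorescence score within 5 deviations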;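 further: channel opened by trigger with iodide after compound preincubation; score built on the fluorescence ratio of max minus min over baseline; more negative score means more quench and so TMEM16A activation or potentiation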
CHT inh – inhibits the human high affinity choline transporter; 310,000 tested, 0.86% active; CHT-expressing cells, membrane potential dye, choline response; active compounds read low; Q9GZV3; B-score at 10 µM;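 active means B-score over 3 SD under the library average, and starting fluorescence ratio not unusually high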;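 further: choline stimulus applied at its EC90 after an EC20 pre-addition; B-score computed on integrated fluorescence ratio after choline addition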
CHT inh conf – confirmation of human choline transporter CHT inhibitors | CHT activity remaining % of control (active compounds read low), % at 10 µM | 2,400 tested, 70% active | shares compounds with CHT inh | AID 493221 | CHT-expressing cells, choline membrane potential dye; LV-to-AA substituted CHT, HEK293 cells;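 active means choline transporter activity left, mean of duplicates at 10 µM, below buffer-only control mean minus 3 SD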;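 further: depolarization triggered by choline at its EC90 following an EC20 pre-addition; 0% = hemicholinium-3 full block and 100% = buffer-only control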
HEK293 CHT ctr – CHT inhibitor counter-screen hit in parental HEK293 cells | 2,400 tested, 4% active | membrane potential ratio readout (active if shifted either direction beyond buffer ±3SD; no single direction) at 10 µM | membrane potential dye, choline response; active = decrease or increase beyond buffer ±3SD | shares compounds with CHT inh;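 further: parental cells lack the transporter so any hit is non-specific; ratio is peak minus trough fluorescence over baseline after EC90 choline challenge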
An asterisk follows results filed as active; i = inactive; ? = inconclusive; . = no result shown. Sampled rows, rich in hits. Any-hit rate of the full collection: about 3.2%.

SMILES	CHT allo act	PHOSPHO1 inh	HDAC3 inhib	TMEM16A inh	ANO1 activ	CHT inh	CHT inh conf	HEK293 CHT ctr
O=C(O)c1cccc(CSc2ncn[nH]2)c1	i	5.0	9.6	i	i	-6.15*	i	i
CC1CCCC(NC(=O)C2CCC(CNc3c(N4CCCCC4)c(=O)c3=O)CC2)C1C (centres undefined)	i	22.5	1.3	i	i	i	.	.
CC1CC(C)CN(CC(O)COCc2ccccc2)C1 (centres undefined)	i	.	-2.2	i	i	i	.	.
COc1ccccc1CCC(=O)OCC(=O)c1c(N)n(CC(C)C)c(=O)n(C)c1=O	i	.	-0.2	i	i	-5.72*	42.9%*	i
COc1ccc(N2CC(O)=C(c3nc(C)cs3)C2=N)cc1	i	16.8	-0.3	i	i	i	.	.
CCCCNS(=O)(=O)c1ccc2nc(SCC(=O)Nc3ccccc3Cl)[nH]c2c1	i	-1.8	4.5	i	i	i	.	.
O=C(O)c1cc(=O)c2c(Cl)cc(Cl)cc2[nH]1	i	.	-3.0	i	i	i	.	.
COC(=O)CN1C(=O)S/C(=C/c2ccc(N3CCCCC3)o2)C1=O	i	-148.8	8.9	i	i	-5.14*	i	i
N#Cc1nc(-c2cccc3ccccc23)oc1N1CCCCC1	i	-6.6	-6.0	i	i	i	.	.
CCCc1cc(=O)[nH]c(SCc2cc(C(=O)OC)c(C)o2)n1	i	-16.4	5.0	i	i	-5.98*	i	i
COc1ccc(-n2c(=O)cc(N3CCN(c4ccccc4OC)CC3)[nH]c2=O)cc1	i	8.9	0.8	i	i	i	.	.
O=C(N/N=C/C=C/c1ccccc1[N+](=O)[O-])c1cc(-c2cccnc2)nc2ccccc12	i	-24.4	-0.3	i	i	-9.2*	i	i
CCOC(=O)c1c(NC(=O)C2COc3ccccc3O2)sc2c1CC(C)(C)NC2(C)C (centres undefined)	i	-85.6	-6.1	i	i	i	.	.
COc1cccc(/C=C2\SC(=O)N(CC(=O)NCCCn3ccnc3)C2=O)c1	i	32.4	-1.3	i	i	i	.	.
CC(C)OC(=O)c1c(NC(=O)C2CC=CCC2C(=O)O)sc2c1CCCCC2 (centres undefined)	i	.	-3.3	i	i	-5.16*	i	i
Cc1ccc(S(=O)(=O)N2[C@@H](c3ccc(F)cc3)C(C(=O)O)=CC[C@H]2c2ccc(C(C)C)cc2)cc1	i	.	-5.3	100*	i	-6.31*	65.2%*	i
O=C(c1ccc(Cl)cc1)c1oc2ccccc2c1CS(=O)c1ccccc1 (centres undefined)	i	97.7*	7.9	i	i	i	.	.
COc1ccccc1NC(=O)COc1ccc(/C=N/NC(=O)CSCc2cc(C)cc(C)c2)cc1	i	-9.8	7.8	i	i	i	.	.
CCCOc1ccc(Br)cc1CSC(=N)N	i	1.6	-2.0	25*	i	-6.07*	33.0%*	i
Cc1ccc(NC(=O)c2ccc(CN3CC(=O)N4CCCCC4C3=O)cc2)c(C)c1 (centres undefined)	i	-14.0	-5.5	i	i	-5.49*	9.5%*	i
COc1ccc(N(C(=O)C(C)C)S(=O)(=O)c2cccs2)cc1	i	2.4	.	i	i	i	.	.
NC(=O)CSc1nnc2ccc(-c3ccco3)nn12	i	-7.7	0.1	i	i	i	.	.
CN(Cc1ccccc1)C(=O)COC(=O)COc1ccc(C#N)cc1	i	9.8	-0.7	i	i	-5.27*	64.7%*	i
CCn1cc(C(=O)N2CCCCC2)c(=O)c2cc(S(=O)(=O)N3CCC(C)CC3)ccc21	i	23.3	-0.5	i	i	-6.17*	33.7%*	i
O=C(CSc1nnc(-c2ccco2)n1Cc1ccco1)NCc1cccs1	i	17.2	?	i	i	-5.28*	66.9%*	i
SMILES	CHT allo act	PHOSPHO1 inh	HDAC3 inhib	TMEM16A inh	ANO1 activ	CHT inh	CHT inh conf	HEK293 CHT ctr
CCC1=NN2C(=N)/C(=C\c3ccc(SCc4ccco4)o3)C(=O)N=C2S1	i	83.3*	6.0	i	i	-5.25*	i	i
CSc1ccccc1C(=O)NCCS(=O)(=O)N1CCN(c2ccc(F)cc2)CC1	i	.	-2.0	i	i	-5.29*	38.4%*	i
CCC(C)c1ccc(C(CC)NC(=O)C2CCCO2)cc1 (centres undefined)	i	13.8	1.8	i	i	i	.	.
CN1CCc2c(n(CC(O)CNCc3ccccc3)c3ccccc23)C1=O (centres undefined)	i	1.5	-8.1	i	i	i	.	.
CCCNS(=O)(=O)c1ccc(OCC(=O)N(C)Cc2ccccc2)cc1	i	28.3	.	i	i	i	.	.
COC(=O)C(C)Sc1nc2c(c(=O)[nH]c(=O)n2C)n1CCCc1ccccc1 (centres undefined)	i	-10.6	0.0	i	i	-9.31*	21.1%*	i
COc1ccc(NS(=O)(=O)c2cccc(C(=O)NCC(c3ccco3)N3CCCCC3)c2)cc1 (centres undefined)	i	.	7.8	i	i	-10.7*	0.3%*	i
O=C(OCc1nc2ccsc2c(=O)[nH]1)c1ccc(Cl)nc1	i	.	-1.0	i	i	i	.	.
COc1ccc(C(=O)Oc2cccc(Nc3ncnc4ccccc34)c2)cc1OC	i	0.1	1.3	i	i	i	.	.
O=C(NCCN1C(=O)S/C(=C\c2ccc(OC(F)F)cc2)C1=O)[C@@H]1CCCN1C(=O)c1cccs1	i	8.4	-1.4	i	i	i	.	.
COC(=O)c1cc(C(=O)OC)cc(N2C(=O)CC(Sc3nc(C)cc(C)n3)C2=O)c1 (centres undefined)	i	18.9	-2.3	i	-18.4*	i	.	.
COc1ccc(C(=O)NCCCN2CCCC2=O)cc1	i	12.1	1.5	i	i	i	.	.
Cc1ccc([C@@H]2CC=C(C(=O)O)[C@H](c3ccc(F)cc3)N2S(=O)(=O)c2ccccc2C)cc1	.	.	-3.2	.	.	.	.	.
CCN1C[C@@H]2[C@@H]3C(=O)N(Cc4ccccc4)C(=O)[C@@H]3[C@](C)(C1=O)N2C(=O)c1ccc(C)cc1	.	.	.	.	i	.	.	.
CCCc1nc2oc3c(NCC4CCCO4)ncnc3c2c2c1COC(C)(C)C2 (centres undefined)	i	4.7	-13.7	i	i	-8.07*	16.0%*	i
CCOC(=O)C1C(C(=O)OC)=C(C2=CCCCC2)c2ccccc2N1S(=O)(=O)C(F)(F)F (centres undefined)	.	.	.	.	i	.	.	.
